Screens deposited in PubChem BioAssay by National Center for Advancing Translational Sciences (NCATS).
TDP1 cell CPT – growth inhibition of DT40 Tdp1-/-;hTDP1 cells with camptothecin (screen for TDP1 inhibitors); AID 686979; 420,000 compounds, 12% hits; chicken DT40 Tdp1-/-;hTDP1 cells + 20 nM CPT, ATP luminescence, 48 h; Potency, µM (top dose mostly 46.2 µM), inactives show at the top dose activity change, negative = growth inhibition, actives largely listed as inhibitors; also: potency is read from the fitted curve at half-maximal effect; nearly all actives have a fitted effect of over 55% in size
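Chicken DT40 Tdp1-/- cells stably complemented with human TDP1 were seeded at 400 cells/well in medium containing 20 nM camptothecin, exposed to pin-transferred compounds, and grown at 37 °C for at least 48 hr. Viability was read as ATP luminescence.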
HT1080 IDH1KD tx – kills HT-1080 cells with IDH1 knockdown | HT-1080 IDH1 knockdown viability, ATP luminescence, 48 h | Potency, µM (top dose mostly 46.1 µM), for inactives: at the highest dose activity, negative = toxicity, actives largely listed as cytotoxic | 360,000 compounds, 2% hits | AID 686971;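 also: potency is read from the fitted curve at half-maximal effect; 0% = DMSO wells and -100% = cell-free medium wells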
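Cytotoxicity counter-line: IDH1KD HT-1080, 48 h, CellTiter-Glo. Curves classed by r2, magnitude and activity.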
IL-1B inflam inh – inhibitors of inflammasome signaling (IL-1 beta secretion). THP-1 LPS/ATP IL-1B secretion, AlphaLISA, 16 h; hits give low values. activity change, % at 57.5 µM. 360,000 compounds, 4.7% hits; in the data active = activity change below about -50%; inconclusive = mostly about -30% to -49%
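Secreted IL-1B measured by AlphaLISA bead assay after 16 h compound exposure of THP-1 cells; compounds (final up to 57.5 uM) added 1 h before LPS (250 ng/mL) and ATP (1.25 mM) stimulation; lower signal means less secretion.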
DT40 TDP1 no CPT – qHTS for Inhibitors of human tyrosyl-DNA phosphodiesterase 1 (TDP1): qHTS in cells in absence of CPT | 420,000 compounds, 15% hits | Potency, µM (top dose mostly 46.2 µM), for inactives: at the top dose activity change, negative = growth inhibition, hits mostly inhibitors | DT40 Tdp1-/- hTDP1 cells, no CPT, ATP luminescence, 48 h | AID 686978, 2013; also: potency is read from the fitted curve at half-maximal effect; nearly all actives have a fitted effect of over 55% in size
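A cellular qHTS used chicken DT40 cells lacking endogenous Tdp1 but carrying stably transfected human TDP1. Compounds were applied without camptothecin, and cell growth kinetics were judged by ATP-dependent luminescence after ≥48 hr.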
HT1080NT lethal – kills 2HG-producing HT-1080-NT fibrosarcoma cells; HT-1080-NT fibrosarcoma viability, CellTiter-Glo ATP luminescence, 48 h; Potency, µM (titrated, usually from 46.1 µM), without a hit: top-dose activity, negative = less viability, most hits filed as cytotoxic; 360,000 compounds, 1.6% hits; AID 686970;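 also: NT is the 2HG producing partner of a matched IDH1 knockdown line; potency is read from the fitted curve at half-maximal effect; 0% = DMSO-treated cells and -100% = media-only wells without cells; nearly all actives have a fitted effect of over 55% in size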
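Luminescent CellTiter-Glo readout after 48 hours of compound exposure at 37 degrees C defined viability of HT-1080-NT cells. Activity was normalized to DMSO wells and cell-free media wells; concentration-response curves were fitted and assigned curve classes.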
* marks the source's active call; other numbers are inactive results; ? = inconclusive; · = no result shown; [ ] = dose if it differs, or a comment. A selection: hits, their analogues and other compounds. The true share with any hit is near 19%. Unless noted, calls follow the shape of the dose curve; as a rule, active = well fitted curve in the direction sought with a large enough effect; inconclusive = small, poorly fitted or top-dose-only effect, or another doubt; inactive = no such curve, though single readings can be large; an effect the other way counts as inactive or inconclusive. Unless noted, % is scaled to controls: 0 for no effect and ±100 for the full control effect.

SMILES | TDP1 cell CPT | HT1080 IDH1KD tx | IL-1B inflam inh | DT40 TDP1 no CPT | HT1080NT lethal
COc1ccc(CNC(=O)C2CCC(=O)N(C3CCCCCC3)C2)c(OC)c1 (stereo not drawn) | 16µM* | 7% | 12 | 8.2µM* | 1%
O=C(O)/C(=C\c1ccco1)NC(=O)c1cccc2ccccc12 | -16% | -2% | -6 | -20% | 2%
CCN1CCN(c2oc(/C=C/c3ccccc3)nc2C#N)CC1 | -26% | -2% | 0 | -28% | 10%
CC(=O)c1cccc(NC(=O)C2CCN(S(=O)(=O)c3ccccc3)CC2)c1 | ? | 5% | 3 | ? | 6%
CCN(CC)C(=O)Cn1c(=O)n(-c2ccc(CC(=O)NCc3ccccc3)cc2)c(=O)c2sccc21 | -16% | 7% | 17 | -9% | 0%
COc1ccccc1CNc1nc2cc(-c3sccc3C)sc2c(=O)n1C | 18µM* | -1% | -9 | 16µM* | 14%
CCN1CCN(S(=O)(=O)c2ccc(C(=O)Nc3sc4c(c3C(N)=O)CCN(CC)C4)cc2)CC1 | ? | -13% | -14 | -18% | -8%
N#Cc1c(F)cccc1N1CCN(Cc2ccc3c(c2)OCO3)CC1 | 16µM* | -20% | -14 | ? | -21%
COc1cc(NC(=O)CSc2nnc3c(n2)[nH]c2ccc(OC)cc23)cc(OC)c1 | -21% | -2% | · | -22% | -1%
O=Cc1cn(CC(=O)Nc2ccc(F)cc2)c2ccccc12 | ? | -6% | 32 | 9.2µM* | -9%
COc1cc2c(cc1OC)[C@@H]1C(=O)c3ccc4c(c3O[C@@H]1CO2)C=CC(C)(C)O4 | 0.15µM* | · | · | 0.11µM* | ·
CNC(=O)c1c(NC(=O)Cc2coc3ccc(C)cc23)sc2c1CCCC2 | ? | · | · | 18µM* | ·
COc1ccccc1/C=C/C(=O)OCC(=O)c1c[nH]c2ccccc12 | ? | 1% | 29 | 21µM* | -11%
CCN(C(=O)COC(=O)C1CCN(S(=O)(=O)c2ccc(C)c(C)c2)CC1)C1CCCCC1 | -1% | 2% | 20 | 0% | 2%
COC(=O)c1cc(NS(=O)(=O)c2ccc(C(C)C)cc2)ccc1N1CCOCC1 | ? | -19% | -5 | ? | -19%
O=C(Cn1cnc2c(NCc3ccccc3)ncnc21)NCc1nc2ccccc2[nH]1 | -1% | 8% | 16 | 17% | 0%
Clc1cccc(C[n+]2cc(-c3ccccc3)n3c2CCC3)c1 | 2.9µM* | ? | -4 | 2.6µM* | 0%
CCOc1ccc(CCNC(=O)CCNC(=O)c2ccco2)cc1OCC | -24% | 6% | -7 | 20% | -1%
Cc1cc2ccc(Cl)nc2nc1C | 5% | · | · | 0% | ·
COc1ccccc1CN1CCOc2ccc(CN3CCCCC3CO)cc2C1 (stereo not drawn) | -4%[9.04 µM] | · | · | -16% | ·
Cc1cc(C)c(Cn2c(C(O)c3ccccc3)nc3ccccc32)c(C)c1 (stereo not drawn) | 18µM* | · | · | 9.2µM* | ·
CSc1cccc(NC(=O)C2CCN(S(=O)(=O)c3ccc4[nH]c5c(c4c3)CCCCC5)CC2)c1 | ? | · | · | 21µM* | ·
O=C(/C=C\Nc1ccccn1)c1ccccc1 | -6% | -22% | 8 | -23% | -19%
O=C(NCc1ccco1)C1CCN(c2nc3ccccc3n2Cc2ccccc2F)CC1 | 16µM* | -9% | ? | ? | 11%
